Results reported in ChEMBL document CHEMBL1201862, “PubChem BioAssay data set” (2004).
In all, about 400,000 compounds went through this assay and about 2,100 (0.53%) were called active. Roughly 14% stayed inconclusive and do not appear here. No rule for the calls is given here. Many of the other results were omitted from the sample, so actives are more common in it than they were.

These molecules were tested against Ataxin-2 (Homo sapiens) (UniProt Q99700) (assay: qHTS for Inhibitors of ATXN expression.).
Chain of Ataxin-2 (Homo sapiens) (Q99700 whole entry): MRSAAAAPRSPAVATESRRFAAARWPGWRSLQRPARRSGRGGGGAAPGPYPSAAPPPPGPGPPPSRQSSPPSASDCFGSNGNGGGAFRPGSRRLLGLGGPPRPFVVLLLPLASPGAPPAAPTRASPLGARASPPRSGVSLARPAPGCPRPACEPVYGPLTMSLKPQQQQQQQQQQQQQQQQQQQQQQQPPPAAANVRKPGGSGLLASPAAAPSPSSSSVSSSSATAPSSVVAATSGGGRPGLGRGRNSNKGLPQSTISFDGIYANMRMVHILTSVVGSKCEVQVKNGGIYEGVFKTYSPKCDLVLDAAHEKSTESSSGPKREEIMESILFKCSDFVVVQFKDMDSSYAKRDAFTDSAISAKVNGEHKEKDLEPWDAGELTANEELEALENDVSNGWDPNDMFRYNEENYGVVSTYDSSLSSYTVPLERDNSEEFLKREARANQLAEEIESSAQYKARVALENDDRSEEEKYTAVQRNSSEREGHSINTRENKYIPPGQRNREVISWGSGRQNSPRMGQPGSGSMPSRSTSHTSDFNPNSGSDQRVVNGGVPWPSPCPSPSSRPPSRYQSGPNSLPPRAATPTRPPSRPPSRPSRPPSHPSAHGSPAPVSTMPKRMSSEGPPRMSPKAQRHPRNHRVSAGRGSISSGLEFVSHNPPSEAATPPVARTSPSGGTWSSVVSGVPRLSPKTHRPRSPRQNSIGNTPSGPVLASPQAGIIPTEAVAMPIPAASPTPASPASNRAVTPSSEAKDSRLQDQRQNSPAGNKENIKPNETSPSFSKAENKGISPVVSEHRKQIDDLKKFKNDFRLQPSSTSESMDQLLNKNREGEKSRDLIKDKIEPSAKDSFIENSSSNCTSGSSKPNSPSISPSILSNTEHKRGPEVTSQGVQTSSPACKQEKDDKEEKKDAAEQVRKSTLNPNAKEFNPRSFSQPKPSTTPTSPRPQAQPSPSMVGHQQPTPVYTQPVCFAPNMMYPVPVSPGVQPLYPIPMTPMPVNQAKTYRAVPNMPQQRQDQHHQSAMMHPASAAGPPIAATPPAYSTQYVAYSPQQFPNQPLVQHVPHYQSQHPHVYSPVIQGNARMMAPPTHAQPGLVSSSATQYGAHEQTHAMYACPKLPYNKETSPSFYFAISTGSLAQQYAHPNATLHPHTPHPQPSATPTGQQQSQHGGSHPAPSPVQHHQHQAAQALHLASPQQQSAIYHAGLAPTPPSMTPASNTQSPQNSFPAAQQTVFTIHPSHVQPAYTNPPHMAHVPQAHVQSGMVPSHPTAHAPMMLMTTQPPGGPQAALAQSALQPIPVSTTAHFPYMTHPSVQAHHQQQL
Format: functional

Row | SMILES | Potency
1 | C[C@H](c1ccccc1)N1C[C@@H](COCc2ccccc2)Oc2cc(N3CC[C@H](N(C)C)C3)ccc2S1(=O)=O | 39.8 µM (active)
2 | Cc1ccc(Cn2c(C(=O)O)c(CNCc3ccc(C)o3)c3ccc(C)cc32)cc1 | 35.5 µM (active)
3 | O=C(NC1CCCCC1)c1cccc2c1C(=O)c1ccc(N3CCC(Cc4ccccc4)CC3)cc1S2(=O)=O | inactive
4 | Cc1cc(/C=N/NC(=O)Cn2c3ccccc3c(=O)c3ccccc32)c(C)n1-c1ccccc1 | inactive
5 | Cc1ccccc1Nc1c(-c2ccc(N3CCOCC3)cc2)nc2cccc(C)n12 | 22.4 µM (active)
6 | Cc1n[nH]c(-c2cccnc2)c1N=NN(C)C | 23.8 µM (active)
7 | Cn1c(=O)c(/C=C/c2ccc(F)cc2)nc2ccccc21 | inactive
8 | O=C(NCCc1ccc(F)cc1)c1cccc2c1C(=O)c1ccc(N3CCC(Cc4ccccc4)CC3)cc1S2(=O)=O | inactive
9 | COc1cccc(Nc2nc(N)c([N+](=O)[O-])c(NCc3ccccc3)n2)c1 | 31.6 µM (active)
10 | CCc1nnc(NC(=O)CSc2nc(C)c3c(c2C#N)CCCC3)s1 | inactive
11 | Cc1ccc(S(=O)(=O)c2cc3ccc(O)cc3oc2=O)cc1C | inactive
12 | O=C(CCSc1ccc(Cl)cc1)Nc1cccnc1 | inactive
13 | C/C(=N\NC(=O)CSCc1ccc([N+](=O)[O-])cc1)c1ccccc1 | inactive
14 | COc1cc(/C=C\C(=O)Nc2cc(=O)n(C)c(=O)n2C)cc(OC)c1OC | inactive
15 | CCCCNc1c(-c2ccc(OC)c(SC3CCCCC3)c2)nc2cnccn12 | inactive
16 | CC(=O)Nc1ccc(NC(=O)CSc2ccc3nnc(CCNC(=O)c4ccccc4)n3n2)cc1 | inactive
17 | CCOC(=O)c1cc2c(=O)n3ccccc3nc2n(C(C)C)/c1=N\C(=O)c1c(-c2c(F)cccc2Cl)noc1C | inactive
18 | COCCn1c(N)c(C(=O)NCc2cccs2)c2nc3ccccc3nc21 | inactive
19 | C=CC[C@H](CC(=O)N(CCO)Cc1ccccc1)C(=O)N[C@H](COC(=O)[C@@H](CC=C)CC(=O)OC(C)(C)C)Cc1ccccc1 | 35.5 µM (active)
20 | Cc1ccc2nc(C)c3c(c2c1)N(c1ccc(F)cc1)CC3 | inactive
21 | Cc1c(O)ccc2c(-c3ccccc3)cc(=O)oc12 | inactive
22 | CC(=O)N1Cc2cc(C(=O)NCc3cccc(F)c3)nc(-c3cccc(C4=CCCCC4)c3)c2[C@H]1CCO | 35.5 µM (active)
23 | O=c1cc(-c2ccccc2)c2ccc(O)cc2o1 | inactive

Row | SMILES | Potency
24 | CCOC(=O)c1c(O)cc(C)nc1O | inactive
25 | CCc1ccc(OCCn2c(C3CC(=O)N(Cc4ccc(F)cc4)C3)nc3ccccc32)cc1 (centres undefined) | 39.8 µM (active)
26 | COc1cccc(OC)c1C(=O)Nc1ccc(Br)c(C(=O)c2ccccc2)c1 | inactive
27 | O=C(CC(=O)c1c(F)cccc1Cl)c1ccccc1O | inactive
28 | COc1cc(/C=C2\CCC/C(=C\c3ccc(O)c(OC)c3)C2=O)ccc1O | 35.5 µM (active)
29 | CCN1CCN(Cc2c(O)ccc3cc(-c4ccc(OC)cc4)c(=O)oc23)CC1 | inactive
30 | CC(C)C[C@H]1CN([C@@H](CC(C)C)CN2CCC[C@H]2CN2C(=O)C(=O)NC[C@@H]2Cc2ccc(O)cc2)C(=O)C(=O)N1CC1CCCCCC1 | 35.5 µM (active)
31 | Fc1ccc(-c2cc(C(F)(F)C(F)F)n[nH]2)cc1 | inactive
32 | Cc1nn(C)cc1N1C(=O)c2cccc3c(N)ccc(c23)C1=O | inactive
33 | Cc1ccc(C2C=C(c3ccccc3OC(F)F)Nc3ncnn32)cc1 (centres undefined) | inactive
34 | CN1CCN(c2ccc(NC(=O)c3ccc(-c4ccc(Cl)cc4)o3)cc2)CC1 | 25.1 µM (active)
35 | CCC1CCCCN1CCCNC(=O)c1[nH]c2ccccc2c1Sc1ccc(Cl)cc1 (centres undefined) | 39.8 µM (active)
36 | COc1cccc(C2C=C(c3ccc(Br)s3)Nc3ncnn32)c1OC (centres undefined) | inactive
37 | COc1ccc(Nc2cc(C(=O)NCCCN(C)Cc3ccccc3)c3ccccc3n2)c(OC)c1 | 14.1 µM (active)
38 | CCc1nnc(NC(=O)c2sc3nc(C)cc(COC)c3c2N)s1 | inactive
39 | C=CCc1cccc(/C=N/NC(=O)C(=O)Nc2ccc(C)cc2)c1O | inactive
40 | CCCN(CCC)CCCN=C(S)Nc1ccc2nc3n(c(=O)c2c1)CCCCC3 | inactive
41 | Cc1cc(NC(C)C)n2c(nc3ccccc32)c1C#N | inactive
42 | CCN(c1ccccc1)S(=O)(=O)c1ccc(NC(=O)c2nc(S(C)(=O)=O)ncc2Cl)cc1 | 17.8 µM (active)
43 | CC(=O)c1ccc2noc(-c3ccc(C)cc3)c2c1 | inactive
44 | CC(=O)N1N=C2c3ccccc3CCC2C1c1ccc(F)cc1 (centres undefined) | inactive
45 | CCCCCCc1cc2cc(-c3nnc(-c4cc(OC)c(OC)c(OC)c4)o3)c(=O)oc2cc1O | inactive
46 | Cc1nc(NS(=O)(=O)c2ccccc2)sc1C(=O)NN | inactive

Row | SMILES | Potency
47 | CCc1cccc(C)c1NC(=O)CNCc1ccccc1 | inactive
48 | Cc1ccc(S(=O)(=O)Nc2nc3n(n2)C(c2ccc(F)cc2)C=C(c2ccccc2)N3)cc1 (centres undefined) | inactive
49 | COC(=O)c1cc(N2CCN(C)CC2)nc2ccccc12 | inactive
50 | CCCOC(=O)c1c(NC(=O)c2nc3ncccn3n2)sc(C(N)=O)c1C | inactive
51 | Nc1ccc2nn(-c3ccccc3)nc2c1 | inactive
52 | Cc1ccc(CCNC(=O)c2cc(S(=O)(=O)N3CCOCC3)cn2C)cc1 | inactive
53 | CN(C)/C=N/c1nc2nccc(-c3cccs3)n2n1 | inactive
54 | CCC(C)Nc1ccc(NC(C)CC)cc1 (centres undefined) | 31.6 µM (active)
55 | CCOC(=O)N1CCN(c2nc(-c3ccccc3)c3cc(C)ccc3n2)CC1 | inactive
56 | N#CC1=C(N)Oc2cc(N)ccc2C1c1ccccc1F (centres undefined) | inactive
57 | C[C@H](CO)N1C[C@H](C)[C@@H](CN(C)C(=O)Nc2ccc3c(c2)OCO3)Oc2c(NC(=O)Nc3ccc(C(F)(F)F)cc3)cccc2C1=O | 22.4 µM (active)
58 | C=CCNC(=O)c1cc2c(=O)n3cccc(C)c3nc2s1 | inactive
59 | CC(C)(C)N1C(=O)c2ccc(C(=O)Nc3cc(C(=O)O)cc(C(=O)O)c3)cc2C1=O | inactive
60 | COc1ccc(Cl)cc1N(CC(=O)N(C)C)S(=O)(=O)c1ccc(C)c([N+](=O)[O-])c1 | inactive
61 | Cc1nc2nc(SCc3ccccc3)nn2c(O)c1CCC(C)C | inactive
62 | COc1ccc(Cn2cc(C(=O)c3ccc(C)c(C)c3)c(=O)c3ccccc32)cc1 | 31.6 µM (active)
63 | COc1ccc(S(=O)(=O)NCCc2cn3nc(C)c(C)nc3n2)cc1 | inactive
64 | Cc1ccsc1/C=N/N=C/c1sccc1C | inactive
65 | COc1ccc(COC(=O)C2CC(=O)N(Cc3ccccc3)C2)cc1 (centres undefined) | inactive
66 | COc1ccc(OC)c(C=Cc2ccc([N+](=O)[O-])cc2)c1 | inactive
67 | COc1ccc(-c2ccc3c(N)c(C(=O)Nc4ccc(C)cc4C)sc3n2)cc1OC | inactive
68 | Cc1ccc(-c2ccc(CN3C(CC(C)C)C(=O)N(Cc4cn(CCC5OCCCO5)nn4)CCS3(=O)=O)cc2)cc1 (centres undefined) | 20 µM (active)
69 | COc1ccccc1CNc1ccc(Br)cn1 | inactive
